Counter-ions that a name gives are not always drawn. ± gives the standard deviation of the averaged measurements.
These molecules were tested on A549 (assay: relative viability (normalised to negative control = 1, bortezomib = 0) (fraction); higher = less cytotoxic). Details: inflammatory serum-free RHB-A with cytokines + LPS; 5 d + 24 h CellTiter-Blue; compound 30 nM; GSK126 pretreatment: none (vehicle).
Work on `COc1cc(Nc2ncc(F)c(Nc3ccc4c(n3)NC(=O)C(C)(C)O4)n2)cc(OC)c1OC` [R406(free base); R406] yielded a relative viability of 0.896 ± 0.067. For `Cc1ccc(Nc2nccc(N(C)c3ccc4c(C)n(C)nc4c3)n2)cc1S(N)(=O)=O` [Pazopanib Hydrochloride], the relative viability was 0.935 ± 0.081. For `CO[C@H]1C(=O)[C@]2(C)[C@@H](OC)C[C@H]3OC[C@@]3(OC(C)=O)[C@H]2[C@H](OC(=O)c2ccccc2)[C@]2(O)C[C@H](OC(=O)[C@H](O)[C@@H](NC(=O)OC(C)(C)C)c3ccccc3)C(C)=C1C2(C)C` [Cabazitaxel], the relative viability was 0.349 ± 0.054. With `COc1cc(Nc2ncc(F)c(Nc3ccc4c(n3)N(COP(=O)(O)O)C(=O)C(C)(C)O4)n2)cc(OC)c1OC` the relative viability was 0.888 ± 0.056. `CC/C(=C(\c1ccccc1)c1ccc(OCCN(C)C)cc1)c1ccccc1` [Tamoxifen citrate] was tested, and the relative viability was 0.863 ± 0.019. For `CC(C)n1nc(-c2cc3cc(O)ccc3[nH]2)c2c(N)ncnc21`, the relative viability was 0.751 ± 0.032. In the case of `O=C(O)C(=O)O.[NH-][C@@H]1CCCC[C@H]1[NH-].[Pt+2]` [Oxaliplatin], the relative viability is reported as 0.782 ± 0.1. With `CCOc1ccn(-c2ccc(F)cc2)c(=O)c1C(=O)Nc1ccc(Oc2ccnc(N)c2Cl)c(F)c1` the relative viability was 0.914 ± 0.17. Work on `CC[C@@]1(O)C(=O)OCc2c1cc1n(c2=O)Cc2cc3c(CN(C)C)c(O)ccc3nc2-1` [Topotecan HCl; Topotecan hydrochloride] yielded a relative viability of 0.383 ± 0.021. `CS(=O)(=O)OCCCCOS(C)(=O)=O` [Busulfan] showed a relative viability of 0.865 ± 0.038. `Cc1cccc(-c2[nH]c(C(C)(C)C)nc2-c2ccc3nccnc3c2)n1` gave a relative viability of 0.828 ± 0.086. For `Cn1cnc2c(F)c(Nc3ccc(Br)cc3Cl)c(C(=O)NOCCO)cc21` [AZD6244(Selumetinib)], the relative viability was 0.592 ± 0.045. With `CCC[C@H](NC(=O)/C(C#N)=C/c1cccc(Br)n1)c1ccccc1` the relative viability was 0.929 ± 0.044. `Nc1nc(Cl)nc2c1ncn2[C@H]1C[C@H](O)[C@@H](CO)O1` [Cladribine] showed a relative viability of 0.729 ± 0.099. In the case of `Nc1ncnc2c1c(-c1cccc(OCc3ccccc3)c1)cn2C1CC(CN2CCCC2)C1` (configuration not stated), the relative viability is reported as 0.748 ± 0.028. `Cc1c(NC(=O)OC[C@@H]2COCCN2)cn2ncnc(Nc3ccc4c(cnn4Cc4cccc(F)c4)c3)c12` showed a relative viability of 0.802 ± 0.081. `Oc1ncnc2[nH]ncc12` [Allopurinol] was tested, and the relative viability was 0.996 ± 0.03. With `COc1cc(N2CCC(N3CCN(C)CC3)CC2)ccc1Nc1ncc(Cl)c(Nc2ccccc2S(=O)(=O)C(C)C)n1` the relative viability was 0.605 ± 0.022. Molecule `COc1c2occc2cc2ccc(=O)oc12` [Methoxsalen] has a relative viability of 0.883 ± 0.11. With `Nc1ccn([C@@H]2O[C@H](CO)[C@@H](O)C2(F)F)c(=O)n1` [Gemcitabine hydrochloride; Gemcitabine HCl] the relative viability was 0.264 ± 0.087. `CO[C@H]1C[C@@H]2CC[C@@H](C)[C@@](O)(O2)C(=O)C(=O)N2CCCC[C@H]2C(=O)O[C@H]([C@H](C)C[C@@H]2CC[C@@H](O)[C@H](OC)C2)CC(=O)[C@H](C)/C=C(\C)[C@@H](O)[C@@H](OC)C(=O)[C@H](C)C[C@H](C)/C=C/C=C/C=C/1C` [Sirolimus; RAPAMYCIN; Rapamycin(Sirolimus); Rapamycin] was tested, and the relative viability was 0.588 ± 0.064. Molecule `COc1cc2nccc(Oc3ccc(NC(=O)C4(C(=O)Nc5ccc(F)cc5)CC4)cc3)c2cc1OC` [XL184; Cabozantinib] has a relative viability of 0.875 ± 0.12. For `CC[C@@H]1C(=O)N(C)c2cnc(Nc3ccc(C(=O)NC4CCC(N5CCN(CC6CC6)CC5)CC4)cc3OC)nc2N1C(C)C` (some centres not stated) [BI6727 (Volasertib)], the relative viability was 0.38 ± 0.095. `CC(=O)Nc1cccc(-n2c(=O)n(C3CC3)c(=O)c3c(Nc4ccc(I)cc4F)n(C)c(=O)c(C)c32)c1` was tested, and the relative viability was 0.171 ± 0.011. Molecule `O=C(NOCC(O)CO)c1cc(Br)c(F)c(F)c1Nc1ccc(I)cc1F` (configuration not stated) has a relative viability of 0.492 ± 0.087. `C#CCC(Cc1cnc2nc(N)nc(N)c2n1)c1ccc(C(=O)N[C@@H](CCC(=O)O)C(=O)O)cc1` (some centres not stated) [pralatrexate] gave a relative viability of 0.859 ± 0.075. In the case of `CC[C@]1(O)C[C@H]2CN(CCc3c([nH]c4ccccc34)[C@@](C(=O)OC)(c3cc4c(cc3OC)N(C=O)[C@H]3[C@@](O)(C(=O)OC)[C@H](OC(C)=O)[C@]5(CC)C=CCN6CC[C@]43[C@@H]65)C2)C1` [Vincristine sulfate], the relative viability is reported as 0.289 ± 0.031. Work on `C[C@]12CC[C@H](O)CC1=CC[C@@H]1[C@@H]2CC[C@]2(C)C(c3cccnc3)=CC[C@@H]12` [Abiraterone] yielded a relative viability of 0.869 ± 0.13. `OCCn1cc(-c2cnc3nnn(Cc4ccc5ncccc5c4)c3n2)cn1` was tested, and the relative viability was 0.9847 ± 0.0075. Work on `Cn1c(=O)c(F)c(Nc2ccc(I)cc2F)c2c(=O)n(C[C@@H](O)CO)cnc21` yielded a relative viability of 0.1847 ± 0.0015. `Cc1cn(-c2cc(NC(=O)c3ccc(C)c(Nc4nccc(-c5cccnc5)n4)c3)cc(C(F)(F)F)c2)cn1` [Nilotinib] showed a relative viability of 0.993 ± 0.089. `Cc1nc(NC(=O)N2CCC[C@H]2C(N)=O)sc1-c1csc(C(C)(C)C)n1` was tested, and the relative viability was 0.869 ± 0.085. For `C/C=C1\NC(=O)[C@H]2CSSCC/C=C/[C@H](CC(=O)N[C@H](C(C)C)C(=O)N2)OC(=O)[C@H](C(C)C)NC1=O` [Depsipeptide], the relative viability was 0.00595 ± 0.0056. Work on `COc1cc2/c(=N/c3ccc(Br)cc3F)nc[nH]c2cc1OCC1CCN(C)CC1` [Vandetanib] yielded a relative viability of 0.924 ± 0.083. For `C=CC(=O)Nc1cccc(Sc2nc(Nc3ccc(N4CCN(C)CC4)cc3)ncc2Cl)c1`, the relative viability was 0.815 ± 0.085. Work on `N#CC(=C(/N)Sc1ccccc1N)/C(C#N)=C(/N)Sc1ccccc1N` yielded a relative viability of 0.825 ± 0.11. With `Oc1ccc(-c2nc(-c3ccc(F)cc3)c(-c3ccncc3)[nH]2)cc1` the relative viability was 0.954 ± 0.13.

— the supplement of paper PMC6279402
